# Screening data deposited in PubChem by The Scripps Research Institute Molecular Screening Center.
# The entries come from a sample that favours hits as a whole.
# TTR transcr act: activators of transthyretin transcription | SH-SY5Y TTR promoter Gaussia luciferase, luminescence; 100% = recombinant luciferase protein wells | activation, % at 16.7 µM | 92,000 tested, 1.3% active;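 active = activation above the mean of all tested compounds plus 3 SD, cut at about 9.5% in these data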;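 note: cells exposed to compounds for one day before reading; 0% = median of all test compound wells on the plate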
# TTR inh HuH7: decreases TTR transcription in HuH7 cells in activator counter-screen; shares compounds with TTR transcr act; HuH7 TTR promoter-Gaussia luciferase reporter, luminescence; inhibition, % at 16.7 µM; 1,100 tested, 4% active; AID 1117279;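 active = average inhibition above the solvent-only control wells' mean plus 3 SD, cut at about 15% in these data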;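 note: 0% = cells with DMSO only and 100% = cells with inhibitor control FD; inhibitors lower well luminescence so higher value means more inhibition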
# TTR act confirm: human TTR transcription activation, confirmation. shares compounds with TTR transcr act. SHSY5Y TTR promoter Gaussia luciferase, luminescence; 100% = purified Lucia enzyme wells, no cells. activation, % at 16.7 µM. 1,100 tested, under 10 active. AID 1117280;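 active = mean activation above a set limit taken from the earlier primary screen, cut at about 11% in these data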;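 note: 0% = DMSO-treated cells and 100% = recombinant Lucia luciferase without cells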
# * = called active by the depositor.
SMILES,TTR transcr act,others
Cc1c(-c2ccc(Cl)cc2)[n+](=O)c2c(n1[O-])CCCC2,0,
Cc1cc(C)n(CCOc2ccc(Br)cc2)n1,10*,TTR inh HuH7=-18;TTR act confirm=0
O=C(c1cccs1)C1CCN(c2ncnc3sccc23)CC1,-4,
O=C(Oc1cccc2ccccc12)c1ccccc1,0,
C=CCCC(=O)N[C@H]1CC[C@@]23CCCN2C(=O)CCC[C@H]3[C@H]1CCC,1,
O=C(COC(=O)c1ccc(Cl)nc1)Nc1cc(S(=O)(=O)N2CCCCC2)ccc1Cl,-1,
COc1ccc(N=Cc2[nH]c3ccccc3c2O)cc1,14*,TTR inh HuH7=-1;TTR act confirm=0
Cc1cc(C)c2c(N)c(C(=O)c3ccccc3Cl)sc2n1,1,
Cc1cccc(OCC(=O)NNS(=O)(=O)c2ccccc2F)c1,16*,TTR inh HuH7=-4;TTR act confirm=2
COC(=O)[C@H](C)NC(=O)[C@@H]1CC=C[C@@H]2CCN(CCc3ccccc3)C(=O)[C@@H]21,-2,
O=C(c1ccc(Cl)cc1)C1CCN(c2ncnc3sccc23)CC1,-1,
O=C(NC1CCCCN(Cc2ccc(Cl)cc2)C1=O)c1ccc(-c2ccccc2)cc1 (stereo not given),-1,
CCCCN1CCCOc2cc(Br)ccc2S1(=O)=O,0,
CCC[C@H]1[C@@H](NC(=O)C(c2ccccc2)c2ccccc2)CC[C@@]23CCCN2C(=O)CCC[C@@H]13,-2,
COC(=O)[C@]12C[C@H](CC(=O)N3CCOCC3)C(=O)N(Cc3ccc4c(c3)OCO4)C1=C[C@H](C(C)C)O[C@@H]2C1CC1,-1,
Cc1ccc(Cc2c(-c3cccc(Cl)c3)nc3cc(C)c(Br)c(C)n23)cc1,0,
O=C(COC(=O)/C=C/c1ccc(Cl)cc1)NC1CCCC1,3,
O=[N+]([O-])c1ccccc1OCc1nc(-c2cccs2)no1,12*,TTR inh HuH7=-9;TTR act confirm=1
O=C(NC1CCCC1)C1c2ccccc2C(=O)N1CCCN1CCOCC1 (stereo not given),1,
O=C(CCl)c1cc2c3c(c1)CC(=O)N3CCC2,11*,TTR inh HuH7=75*;TTR act confirm=-4
CN1CCc2c(sc3nc(SCC(=O)N4CCCCC4)n(-c4ccccc4)c(=O)c23)C1,8,
COC(=O)[C@]12C[C@H](CC(=O)NCCCN3CCCC3=O)C(=O)N(Cc3ccc4c(c3)OCO4)C1=C[C@H](C(C)C)O[C@@H]2C1CC1,0,
Cc1cccc(C(=O)N(Cc2nc3ccccc3c(=O)[nH]2)C2CCCC2)c1,-3,
CN(c1ccccc1)S(=O)(=O)c1cccc(NC(=O)CSc2nnc(C3CC3)n2C)c1,2,
O=C(NCc1cccc(Cl)c1)O[C@H]1CC[C@@]23CCCN2C(=O)CCC[C@H]3C1,-2,
SMILES,TTR transcr act,others
COC(=O)[C@]12C[C@H](CC(=O)NCC3CCCCC3)C(=O)N(CCc3ccc(OC)c(OC)c3)C1=C[C@H](C(C)C)O[C@@H]2C1CC1,3,
Cc1ccc(S(=O)(=O)N(C)C[C@H]2Oc3ccc(NC(=O)C4CCCCC4)cc3C(=O)N([C@H](C)CO)C[C@H]2C)cc1,-1,
CCCN=C1N(CC)C[C@@H]2[C@@H]3C(=O)N(Cc4ccccc4)C(=O)[C@@H]3[C@](C)(C(=O)OC)N12,0,
CC(OC(=O)COc1ccccc1)C(=O)NC1CCCC1 (stereo not given),-1,
Cc1ccc(CC(=O)NCc2ccc3c(c2)OCO3)cc1,-1,
CCN(C(=O)[C@@H](C)[C@@H](O)c1ccc(C(C)=O)cc1)c1ccccc1,11*,TTR inh HuH7=-4;TTR act confirm=0
Cn1c(SCC(=O)N2CCCCCC2)nnc1-c1ccco1,2,
CCOC(=O)C1(C(=O)OCC)Cc2c([nH]c3ccccc23)[C@]2(N1)C(=O)N(C)c1ccc(Br)cc12,-3,
CSc1ccccc1NC(=O)CN(C)CC(=O)Nc1ccccc1C(F)(F)F,12*,TTR inh HuH7=-19;TTR act confirm=0
O=C(NC1CCCCN(Cc2ccc(Cl)cc2)C1=O)c1cccs1 (stereo not given),1,
CCCC1CCC2(CCCN2CCOC(=S)Nc2ccccc2OC)CC1 (stereo not given),-1,
COC(=O)[C@]12C[C@H](CC(=O)NCC3CCCCC3)C(=O)N(Cc3ccc(Cl)cc3Cl)C1=C[C@H](C(C)(C)C)O[C@@H]2C,0,
COc1cccc(C(=O)NOCc2ccc(C)cc2)c1OC,9.7*,TTR inh HuH7=-7;TTR act confirm=-1
CCC1(C)Cc2ccccc2C(=O)N1 (stereo not given),-2,
CCCCCCCCN1C(=O)[C@@H](CC(=O)NCCc2ccccc2OC)C[C@@]2(C(=O)OC)C1=C[C@H](C(C)C)O[C@@H]2C1CC1,0,
COc1ccc(-n2nc(C(=O)NCC(=O)NCCCN3CCN(C)CC3)c3ccccc3c2=O)cc1,-1,
CCCCn1nc2cc(C(=O)N(CC)c3ccc(OC)cc3)ccc2c1OCC,13*,TTR inh HuH7=-7;TTR act confirm=0
CNC(C)C(=O)NC(C(=O)N1CCCC1C(=O)Nc1cccc2ncccc12)C(C)C (stereo not given),-1,
CC(C)[C@H]1/C(=C/C2CC2)N2C(=O)C[C@H](c3ccccc3)N=C2N1C,4,
COc1cccc(OC)c1NC(=O)OCCN1CCCC12CCC(c1ccccc1)CC2 (stereo not given),1,
CN1[C@H](Cc2ccccc2)COc2cccc(F)c2S1(=O)=O,-2,
O=C(NCCc1nc2ccccc2[nH]1)/C(=C/c1ccco1)NC(=O)c1ccc(Br)cc1,-1,
COc1ncnc2c1ncn2CCCN(C)Cc1ccco1,-1,
CN1C(=O)C(c2cn(C)c3ccccc23)(c2cn(C)c3ccccc23)c2ccccc21,0,
CN(N=Nc1cccc([N+](=O)[O-])c1)c1cccc([N+](=O)[O-])c1,20*,TTR inh HuH7=-8;TTR act confirm=-1
SMILES,TTR transcr act,others
Cc1nc(-c2nnc(SCC(=O)Nc3ccc(Cl)cc3)n2C)cs1,23*,TTR inh HuH7=-24;TTR act confirm=0
CCOC(=O)[C@@]12CCCC3=C1N(CCC3)C(=O)[C@H]2CC(=O)N1CCOCC1,1,
CC1CC1C(=O)OCC(=O)Nc1cccc([N+](=O)[O-])c1 (stereo not given),12*,TTR inh HuH7=-5;TTR act confirm=0
O=C(Nc1ccc(F)cc1)Nc1c(-c2ccc(F)cc2)nc2ncccn12,-1,
CC(C)(C)OC(=O)N[C@H]1C=C[C@@H](CC(=O)OCC(F)(F)F)C1,1,
O=S(=O)(NCCc1csc(-c2cccnc2)n1)c1cccc(F)c1,2,
CCCCCNC(=O)c1cc(S(=O)(=O)N2CCCCC2)ccc1F,11*,TTR inh HuH7=-9;TTR act confirm=0
CCOC(=O)C1CCN(S(=O)(=O)c2ccc3c(c2)NC(=O)CS3)CC1,11*,TTR inh HuH7=-15;TTR act confirm=0
Cc1ccc([C@H]2C[C@@H](O)[C@H](n3cc(-c4ccc(F)cc4)nn3)CN2C(=O)c2cccs2)cc1,11*,TTR inh HuH7=15*;TTR act confirm=0
CC(C)Oc1ccc(S(=O)(=O)N2CCCCCC2)c2ccccc12,-1,
COc1ccc(Cl)cc1NC(=O)c1cc(C2CC2)on1,-1,
O=C(NNC(=S)NC(=O)c1cccs1)c1cccnc1,-2,
Clc1ccc(C2Nc3cccc4cccc(c34)N2)cc1Cl,9.8*,TTR inh HuH7=5;TTR act confirm=-1
COc1ccc(S(=O)(=O)n2c(N)nc3ccccc32)cc1,-1,
CN1C2=N[C@@H](c3ccc4c(c3)OCO4)CC(=O)N2/C(=C\c2ccccc2)[C@@H]1c1ccccc1,0,
COc1ccc(S[C@]2(C(=O)N3CCOCC3)CC(=O)N[C@@H]2c2ccc(OC)cc2)cc1,-2,
O=C(O)CCNS(=O)(=O)c1ccc2ccccc2c1,1,
O=C(O[C@H]1CC[C@@]23CCCN2C(=O)CCC[C@H]3C1)N1CCN(c2ccccc2)CC1,-1,
CCc1ccccc1-c1cc(C(C)=O)c2n(c1=O)CCC2,3,
COc1ccccc1N(C(=O)c1snc(C(N)=O)c1N)C(C(=O)NCCC(C)C)c1ccco1 (stereo not given),-1,
Oc1ccc(/C=N/NC(=S)Nc2cccnc2)cc1O,-2,
COC(=O)CCCc1nc2ccccc2s1,-4,
CCOC(=O)C1CCCN(Cc2cc(Br)c(OC)cc2OC)C1 (stereo not given),3,
C[C@@H]1[C@@H](O)C[C@@]2(C[C@H](O)c3cc(Cl)cc(Cl)c3O2)O[C@H]1c1ccccc1Cl,-1,
